Fewer than 10 of roughly 67,000 compounds were called active. Not all results are given here. Unmarked numbers belong to inactive results. Calls follow the shape of the dose curve; as a rule, active = well fitted activation curve with a large enough effect (not every such curve was filed as active); inconclusive = small, poorly fitted or top-dose-only effect, or another doubt; inactive = no such curve, though single readings can be large or run the other way.

A short description of this assay: Ubiquitin-GFP Assay. The conditions noted are these: Ubiquitin-GFP reporter cells, proteasome inhibition, GFP fluorescence, untreated = 0%, 10 µM MG-132 = 100%; series mostly up to 45.9 µM; activation (GFP accumulation): at the top concentration. The text has this: NIH Chemical Genomics Center [NCGC]
NIH Molecular Libraries Screening Centers Network [MLSCN]
The ubiquitin-proteasome pathway is present within all eukaryotic cells and plays roles in normal cellular functions and disease-related dysfunction. Proteins are tagged with a poly-ubiquitin chain that targets them for the proteasome, a multimeric protease, that degrades the protein into peptides and free ubiquitin. The proteasome has a key role in regulating cell cycle and growth and is known to control the levels of cyclins and CDK inhibitors as well as tumor suppressor proteins. Additionally, the activation of NF- B is controlled by ubiquitin-labeling and degradation of the inhibitory protein I B . […] With this in mind, proteasome inhibitors such as MG-132 and PS-341 have been used to inhibit tumor cell growth.
A cellular assay for ubiquitin-proteasome function was used to find chemical probes of this pathway. The assay used an ubiquitin-GFP construct expressed in U2OS cells (BioImage). Under basal conditions little GFP can be detected as it is degraded by the proteasome. However, treatment of the cells with a proteasome inhibitor such as MG-132 results in a rise in GFP levels that can be detected in as little as four hours. We used the Acumen-Explorer laser plate cytometer having a 488 nm laser as an excitation light source to detect the GFP. Compounds were screened in 1536-well plates using qHTS with a concentration-titration series range that varied from 46 uM to 2.9 nM.
NCGC Assay Protocol Summary:
Cells (U20S ps 2042) expressing ubiquitin (G76V-GFP) were maintained in DMEM with Glutamax-1 and high glucose, 10% FBS, 1% (v/v) penicillin-streptomycin, 0.5 mg/mL Geneticin (G418). The cells were seeded in 1536-well plates using a solenoid-based dispenser at 700 cells/5ul in DMEM medium with Glutamax-1 and high glucose containing 0.5% FBS, w/o phenol red, 25 mM HEPES. The plates were incubated at 37 °C/5% CO2 overnight. Then 23 nl of MG-132 in DMSO was added to the control wells at a final concentration of 10 uM. Next, 23 nL of library compounds in DMSO were added to the sample wells. The plates were incubated for 4 hrs at 37 °C/5% CO2. Following this incubation the plates were read on the Acumen using a cell object definition of 15 to 100 um in width and depth and a window of Total Intensity of between 77,200 and 2,720,000 FLU to enumerate GFP-expressing cells.
The %Activity was determined from the basal and MG-132 treated control wells. %Activity was determined by normalizing to the difference in signal between basal cells (0% Activity) and cells incubated with 10 uM of the proteasome inhibitor MG-132 (100% Activity). Concentration-response curves were fitted to the signals arising from the GFP fluorescence.
Assay Protocol Summary Table
Sequence Parameter Value Description
2. Time O/N 37C incubation
4. Compound 23 nL Libraries (46 uM to 2.9 nM)
5. Time 4 hr 37C incubation
6. Detector Acumen Total Intensity, GFP fluorescence (488 ex/515 em)
Keywords: NIH Roadmap, MLSCN, MLI, MLSMR, BioImage, proteasome, ubiquitin-GFP, qHTS, NCGC
Take `O=C(CCN1C(=O)c2ccccc2C1=O)Nc1ccncc1`: the “activation (GFP accumulation)” value is 8.7%. For `Clc1ccccc1-c1cc(NCCN2CCOCC2)ncn1`, the “activation (GFP accumulation)” value was -1.15%. The value for `CCCS(=O)(=O)N1CCCC(C(=O)NCc2ccco2)C1` (stereo not drawn) was 10.3%; that for `COc1ccc(-c2noc(CN(C)S(=O)(=O)c3ccc(C)cc3)n2)cc1` was -7.56%; that for `Cc1nc2cnc(Nc3ccccc3)nc2n(C[C@H]2CCCO2)c1=O` was 7.85%. Turning to `COc1ccccc1CNc1cc(-c2ccccc2CN(C)C)ncn1`, the “activation (GFP accumulation)” value was 0.877%. The value for `CCn1c(=N)c(C(=O)NCCCOC)cc2c(=O)n3cccc(C)c3nc21` was 0%. For `Oc1ccc(Cn2cc[nH]c2=S)cc1` the value was 1.69%; for `O=C(Nc1cccc(F)c1)N1CCC2(CC1)CCN(S(=O)(=O)c1ccccc1)CC2`, 1.75%. `CCOc1ccc(N=NS(=O)(=O)O)cc1`: the activation (GFP accumulation) is -2.9% [at 9.17 µM]. The value for `NC(=S)c1ccc(C(N)=S)o1` was -0.962%; that for `COc1ccc(CN2CC(C(=O)NCCN3CCN(c4ccccc4F)CC3)CC2=O)cc1` (stereo not drawn) was 0.948%. For `COC(=O)c1ccc2c(c1)S(=O)(=O)NC(=NCCCN1CCOCC1)S2` the value was -2.3%; for `CN(C(=O)CN(CCO)CC(=O)N(C)C(C)(C)Cc1ccccc1)C(C)(C)Cc1ccccc1`, -2.13% [at 20.5 µM]. The value for `O=C(O)C1=CCCN(CCON=C(c2ccccc2)c2ccccc2)C1` was “inactive”; that for `CCS(=O)(=O)N1CCCC(C(=O)NCCCN(C)Cc2ccccc2)C1` (stereo not drawn) was -17.9%.

In the case of `COC(=O)C1(S(=O)(=O)C2(C(=O)OC)CCCC2)CCCC1`, the “activation (GFP accumulation)” value was -3.95%.

With `CC(C)[C@H](CO)Nc1nc(Nc2cc(N)cc(Cl)c2)c2ncn(C(C)C)c2n1`, the “activation (GFP accumulation)” value is 4.86%. In the case of `O=c1cc(-c2ccc(O)c(O)c2)oc2cccc(O)c12`, the “activation (GFP accumulation)” value is -3.85%.

In the case of `CC(C)NC[C@H](O)c1ccc2ccccc2c1`, the activation (GFP accumulation) result is “inactive”. The value for `CCOC(=O)c1sc(NC(=O)CSc2nnc(-c3ccco3)o2)c(C(=O)OCC)c1C` was 0.862%. For `CN1CCN(Cc2nc3c(c(=O)n(C)c(=O)n3C)n2Cc2cccc3ccccc23)CC1` the value was 7.76%; for `O=C(O)[C@@H](S)[C@H](S)C(=O)O`, 4.35% [at 9.17 µM].

For `COC(=O)c1ccc(NC(=O)C(C)N2C(=O)c3ccccc3C2=O)cc1` (stereo not drawn), the “activation (GFP accumulation)” value is 18%. Consider `CC(=O)N1CCC2(CC1)CCN(c1ccncc1)CC2`, for which the “activation (GFP accumulation)” value was -6.67%. In the case of `COCCn1c(=O)c(-c2ccc(OC)cc2)nc2cnc(Oc3cccc(Cl)c3)nc21`, the “activation (GFP accumulation)” value is 1.07%. The value for `Cc1cccc(OCc2nnc(SCn3nnc4ccccc4c3=O)o2)c1` was 5.55%; that for `Fc1cccc(/C=N\N=C/c2cccc(F)c2)c1` was 0.0487%; that for `COc1ccc(CNc2ncnc3ccc(-c4cccnc4)cc23)c(OC)c1` was 2.78%. The value for `CC(C)(C)Nc1c(N)c(=O)oc2ccccc12` was -4.55% [at 9.17 µM]. In the case of `COc1ccccc1N1CCN(C[C@@H]2CN3C(=O)N(C)c4ccccc4C3=N2)CC1`, the “activation (GFP accumulation)” value is 1.28%. As for `CC[C@]1(C)CC(=O)NC1=O`, the activation (GFP accumulation) entry is “inactive”. For `Cc1cc(=O)[nH]c(SCc2cc(Cl)ccc2OC(F)F)n1` the value was -2.36%; for `COc1ccc(NC(C)=O)cc1NC(=O)CN1CCN(C2c3ccccc3-c3ccccc32)CC1`, 6.87%; for `COCC(=O)Nc1nnc(COc2ccccc2)s1`, 2.01%. For `O=C(O)Cc1ccc(-c2ccccc2)cc1`, the “activation (GFP accumulation)” value is -6.38% [at 20.5 µM]. On to `CCCS(=O)(=O)N1CCN(C(=O)c2cccs2)CC1`, for which the “activation (GFP accumulation)” value was 5.32%. For `CC1=C(C(=O)OC2CCCCC2)C(c2cccnc2)n2ncnc2N1` (stereo not drawn) the value was 0%.

In the case of `C1=C(N2CCOCC2)/C(=C/c2nc3ccccc3[nH]2)CC1`, the activation (GFP accumulation) was -10.8% [at 9.17 µM].

Take `O=C(CSc1nnc(-c2cccnc2)n1Cc1ccco1)c1ccc(Cl)cc1`: the “activation (GFP accumulation)” value is -0.562%.

Take `CC(C)(CSc1nncn1/N=C/c1ccco1)NS(=O)(=O)c1ccc(Cl)cc1`: the “activation (GFP accumulation)” value is -1.69%. For `CCC(c1nnnn1Cc1ccco1)N(CCc1ccccc1)Cc1cc2cccc(C)c2[nH]c1=O` (stereo not drawn) the value was 0.917%; for `CC(C(=O)O)N1C(=O)c2cccc3cccc1c23` (stereo not drawn), -5.36%. The value for `CC[N+](C)(CC)CCC[n+]1c(-c2ccccc2)c2cc(N)ccc2c2ccc(N)cc21` was 17.1% [at 20.5 µM]. Regarding `CC1(C)S[C@@H]2[C@@H](NC(=O)[C@@H](N)c3ccccc3)C(=O)N2[C@H]1C(=O)O`, the “activation (GFP accumulation)” value was 0%. Take `Cc1ccc(CNC(=O)C2CC(=O)N(C3CCCCCCC3)C2)cc1` (stereo not drawn): the “activation (GFP accumulation)” value was -1.72%. The value for `COc1ccccc1-n1nnnc1S(=O)(=O)Cc1ccc(Cl)cc1` was -7.5%. For `Cc1nc(N2CCN(c3ncccn3)CC2)c2oc3ccccc3c2n1` the value was 1.72%; for `CSc1ccc(S(=O)(=O)Nc2cccc(F)c2)cc1`, -0.229%. As for `O=C(NCc1cccs1)C1CCN(S(=O)(=O)c2ccc3c(c2)OCCO3)CC1`, the “activation (GFP accumulation)” value was -1.96%. For `O=S(=O)(O)c1ccc(O)c2ncccc12.O=S(=O)(O)c1ccc(O)c2ncccc12.[Zn]`, the activation (GFP accumulation) was 2.9% [at 9.17 µM].

For the compound `CN(C)c1ccc(CNC23CN4CN(CN(C4)C2)C3)cc1`, the “activation (GFP accumulation)” value was -1.33%. The value for `CCCn1c(C(O)c2cc(OC)ccc2OC)nc2ccccc21` (stereo not drawn) was -12.9%.
